Measured values taken from the supplement of paper PMC8728848.
The sample as a whole holds a higher share of the strongest signals than the screen did.

Experiments:
Assay in all cases: glycan array binding signal (z-score within array); higher = stronger binding
Conditions in all cases: glycan notation: IUPAC condensed, linker removed
[1] = target: Fuc(a1-2)Gal(b1-4)[Fuc(a1-3)]GlcNAc
In short: (§1)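 Glycan array data were curated from 3228 arrays in the Consortium for Functional Glycomics database and kept only where the protein sequence was available. Glycan names were converted to IUPAC-condensed notation, and columns mapping to the same glycan were averaged. The binding signal is a within-array Z-score, averaged across arrays of the same protein sequence at different concentrations or buffers and across linkers. Negative Z-scores can be read as non-binding.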

[2] = target: Fuc(a1-2)[Gal(a1-3)]Gal(b1-3)GlcNAc(b1-2)Man(a1-3)[Fuc(a1-2)[Gal(a1-3)]Gal(b1-3)GlcNAc(b1-2)Man(a1-6)]Man(b1-4)GlcNAc(b1-4)GlcNAc
In short: as §1

[3] = target: Fuc(a1-2)[Gal(a1-3)]Gal(b1-4)[Fuc(a1-3)]GlcNAc
In short: as §1

[4] = target: Fuc(a1-2)[GalNAc(a1-3)]Gal
In short: as §1

[5] = target: Fuc(a1-2)[GalNAc(a1-3)]Gal(b1-4)[Fuc(a1-3)]GlcNAc
In short: as §1

[6] = target: Fuc(a1-3)[Gal(b1-4)]GlcNAc(b1-2)Man(a1-3)[Fuc(a1-3)[Gal(b1-4)]GlcNAc(b1-2)Man(a1-6)]Man(b1-4)GlcNAc(b1-4)GlcNAc
In short: as §1

[7] = target: Fuc(a1-3)[Gal(b1-4)]GlcNAc(b1-2)Man(a1-3)[Fuc(a1-3)[Gal(b1-4)]GlcNAc(b1-2)Man(a1-6)]Man(b1-4)GlcNAc(b1-4)[Fuc(a1-6)]GlcNAc
In short: as §1

[8] = target: Fuc(a1-3)[Gal(b1-4)]GlcNAc(b1-4)Gal(b1-4)[Fuc(a1-3)]GlcNAc
In short: as §1

[9] = target: Gal(a1-3)Gal(b1-4)GlcNAc(b1-2)Man
In short: as §1

[10] = target: Gal(a1-3)Gal(b1-4)GlcNAc(b1-3)GalNAc
In short: as §1

[11] = target: Gal(b1-3)Gal(b1-4)GlcNAc
In short: as §1

[12] = target: Gal(b1-3)GlcNAc(b1-2)[Gal(b1-3)GlcNAc(b1-6)]Man(a1-6)[Gal(b1-3)GlcNAc(b1-2)Man(a1-3)]Man(b1-4)GlcNAc(b1-4)GlcNAc
In short: as §1

[13] = target: Gal(b1-4)GlcNAc(b1-2)Man(a1-3)[Gal(b1-4)GlcNAc(b1-2)Man(a1-6)][GlcNAc(b1-4)]Man(b1-4)GlcNAc(b1-4)[Fuc(a1-6)]GlcNAc
In short: as §1

[14] = target: Gal(b1-4)GlcNAc(b1-3)Gal(b1-4)GlcNAc(b1-3)Gal(b1-4)GlcNAc(b1-3)Gal(b1-4)GlcNAc(b1-2)Man(a1-3)[Gal(b1-4)GlcNAc(b1-3)Gal(b1-4)GlcNAc(b1-3)Gal(b1-4)GlcNAc(b1-3)Gal(b1-4)GlcNAc(b1-2)Man(a1-6)]Man(b1-4)GlcNAc(b1-4)[Fuc(a1-6)]GlcNAc
In short: as §1

[15] = target: Gal(b1-4)GlcNAc(b1-3)Gal(b1-4)GlcNAc(b1-3)Gal(b1-4)GlcNAc(b1-3)Gal(b1-4)GlcNAc(b1-2)[Gal(b1-4)GlcNAc(b1-3)Gal(b1-4)GlcNAc(b1-3)Gal(b1-4)GlcNAc(b1-3)Gal(b1-4)GlcNAc(b1-6)]Man(a1-6)[Gal(b1-4)GlcNAc(b1-3)Gal(b1-4)GlcNAc(b1-3)Gal(b1-4)GlcNAc(b1-3)Gal(b1-4)GlcNAc(b1-2)Man(a1-3)]Man(b1-4)GlcNAc(b1-4)[Fuc(a1-6)]GlcNAc
In short: as §1

[16] = target: Gal(b1-4)GlcNAc(b1-3)Gal(b1-4)GlcNAc(b1-3)Gal(b1-4)GlcNAc(b1-3)Gal(b1-4)GlcNAc(b1-3)Gal(b1-4)GlcNAc(b1-2)Man(a1-3)[Gal(b1-4)GlcNAc(b1-3)Gal(b1-4)GlcNAc(b1-3)Gal(b1-4)GlcNAc(b1-3)Gal(b1-4)GlcNAc(b1-3)Gal(b1-4)GlcNAc(b1-2)Man(a1-6)]Man(b1-4)GlcNAc(b1-4)GlcNAc
In short: as §1

[17] = target: Gal(b1-4)GlcNAc(b1-3)Gal(b1-4)GlcNAc(b1-3)Gal(b1-4)GlcNAc(b1-3)Gal(b1-4)GlcNAc(b1-3)Gal(b1-4)GlcNAc(b1-2)Man(a1-3)[Gal(b1-4)GlcNAc(b1-3)Gal(b1-4)GlcNAc(b1-3)Gal(b1-4)GlcNAc(b1-3)Gal(b1-4)GlcNAc(b1-3)Gal(b1-4)GlcNAc(b1-2)Man(a1-6)]Man(b1-4)GlcNAc(b1-4)[Fuc(a1-6)]GlcNAc
In short: as §1

[18] = target: Gal(b1-4)GlcNAc(b1-6)GalNAc
In short: as §1

[19] = target: Gal4S6S(b1-4)GlcNAc
In short: as §1

[20] = target: GalNAc(b1-4)GlcNAc
In short: as §1

[21] = target: GalNAc(b1-4)GlcNAc(b1-3)GalNAc(b1-4)GlcNAc
In short: as §1

[22] = target: GalNAc4S6S(b1-4)GlcNAc
In short: as §1

[23] = target: GalNAc6S(b1-4)GlcNAc
In short: as §1

[24] = target: Glc(a1-4)Glc(a1-4)Glc(a1-4)Glc
In short: as §1

[25] = target: GlcNAc(a1-4)Gal(b1-4)GlcNAc
In short: as §1

[26] = target: GlcNAc(b1-2)Man(a1-3)[GlcNAc(b1-2)Man(a1-6)]Man(b1-4)GlcNAc(b1-4)[Fuc(a1-6)]GlcNAc
In short: as §1

B1: HopZSSI-T (Helicobacter pylori), B5Z6D0 (protein)
chain: MGSSHHHHHHSSGLVPRGSHMENLYFQGEDNGFFISAGYQIGEAAQMVKNTGELKKLSDTYENLSNLLTNFNNLNQAVTNASSPSEINAAIDNLKANTQGLTGEKTNSPAYQAVYLALNAAVGLWNVIAYNVQCGPGNSSQQSVTFEGQPGHNSSSINCNLTGYNNGVSGPLSIDNFKQLNQAYQVLQQALKQGVPVLNNTNQKIEVKVTTQTNGQSSKETTTTTTTNDAQTLLQEASKMIDVLTTNCPWVNHNPGQNGGAPWGLIRQECVSGFATEFSAVTSMIKNAQEIVTQAQSLNANQNNQNAPQDFNPYTSADRAFAQNMLNHAQAQAKILELADQMKKDLNTIPSQFITNYLAACRIDGTTPSQGVTNNTWGAGCAYVEETITALNNSLAHFGTQAEQIKQSELLARTILDFRGSLSTLNSTYNSITTTASNTPNSPFLKNLISQSTNPNNPGGLQAVYQVNQSAYSQLLSATQELGHNPFRRIGLISSQT
- glycan array binding signal (z-score) [1]: -0.221
- glycan array binding signal (z-score) [2]: -0.111
- glycan array binding signal (z-score) [3]: 0.174
- glycan array binding signal (z-score) [4]: -0.229
- glycan array binding signal (z-score) [5]: -0.057
- glycan array binding signal (z-score) [6]: -0.248
- glycan array binding signal (z-score) [7]: -0.378
- glycan array binding signal (z-score) [8]: -0.536
- glycan array binding signal (z-score) [9]: -0.247
- glycan array binding signal (z-score) [10]: -0.615
- glycan array binding signal (z-score) [11]: -0.409
- glycan array binding signal (z-score) [12]: 0.014
- glycan array binding signal (z-score) [13]: -0.305
- glycan array binding signal (z-score) [14]: 1.74
- glycan array binding signal (z-score) [15]: 0.699
- glycan array binding signal (z-score) [16]: 2.12
- glycan array binding signal (z-score) [17]: 1.86
- glycan array binding signal (z-score) [18]: 1.25
- glycan array binding signal (z-score) [19]: -0.807
- glycan array binding signal (z-score) [20]: 2.32
- glycan array binding signal (z-score) [21]: 0.498
- glycan array binding signal (z-score) [22]: 3.87
- glycan array binding signal (z-score) [23]: 9.12
- glycan array binding signal (z-score) [24]: -0.263
- glycan array binding signal (z-score) [25]: 0.109
- glycan array binding signal (z-score) [26]: 0.081
